Assay results taken from PubChem BioAssay.
Several values for one entry are separate records, joined by “and”; a condition that tells them apart may be missing. Equal entries are not always repeated. Activity calls are given as the source filed them. The rule behind the calls is not given here.

Test: kinase inhibitors against Plasmodium liver-stage infection, cell-based, known kinase inhibitor set, luminescence, hepatoma host viability (AID 624392);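 note: infected cells incubated roughly two days before readout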
Settings: Plasmodium liver stage in hepatoma cells, luciferase luminescence, concentration not given here; liver cell % of control: measured here: host liver cell viability; parasite % of control: stronger effect = lower value

SMILES	liver cell % of control	parasite % of control
O=C1NN(c2ccccc2)C(=O)C1=Cc1ccc(-c2ccc(Cl)cc2)o1	98.7%	92.2% (inactive)
COc1cc(NC(=O)c2ccnnc2)cc(C(=O)Nc2cccc(C(F)(F)F)c2)c1	93.4%	97.5% (inactive)
CCN1CCN(Cc2ccc(NC(=O)c3ccc(C)c(NC(=O)c4ccno4)c3)cc2C(F)(F)F)CC1	100%	100% (inactive)
O=C1NCCC(=NNc2cccnc2)c2c1[nH]c1ccc(Cl)cc21	99.3%	133% (inactive)
CCN1CCN(Cc2ccc(NC(=O)c3cc(NC(=O)c4cc(-c5ccc(OC)cc5)n[nH]4)cc(OC)c3)cc2C(F)(F)F)CC1	90.4%	132% (inactive)
CCN1CCN(Cc2ccc(NC(=O)c3ccc(C)c(NC(=O)c4cccc5[nH]ccc45)c3)cc2C(F)(F)F)CC1	103%	99.7% (inactive)
O=C(Nc1ccc(-c2csc(Nc3ccccc3)n2)cc1)c1ccccc1	102%	204% (inactive)
C=CC(=O)Nc1cccc(Oc2cc(Cl)nc3[nH]ccc23)c1	101%	63.5% (inactive)
CC(C)(C)OC(=O)NC(COc1cncc(Br)c1)Cc1c[nH]c2ccccc12 (stereo not given)	95.1%	98.7% (inactive)
CCN1CCN(Cc2ccc(NC(=O)c3cc(NC(=O)c4nccnc4N)cc(OC)c3)cc2C(F)(F)F)CC1	98.4%	64.5% (inactive)
CCN1CCN(Cc2ccc(NC(=O)c3ccc(C)c(NC(=O)c4c[nH]c5cc(C(F)(F)F)ccc5c4=O)c3)cc2C(F)(F)F)CC1	45.6%	4.19% (active)
Cc1cn(-c2cc(NC(=O)c3ccc(C)c(NC(=O)c4cccc(-c5cn[nH]c(=O)c5)c4)c3)cc(C(F)(F)F)c2)cn1	97.4%	93.8% (inactive)
NS(=O)(=O)c1ccc(-c2ccc(C=C3C(=O)Nc4ccccc43)o2)cc1	99.7%	90.6% (inactive)
COc1cc(NC(=O)c2cc3cccc(OC)c3o2)cc(C(=O)Nc2cccc(C(F)(F)F)c2)c1	95.6%	62.8% (inactive)
C=CC(=O)Nc1ccc(N(C)c2ccnc(Nc3ccc(N4CCN(C)CC4)cc3)n2)cc1	107%	27.8% (inactive)
CS(=O)(=O)Nc1ccc(-c2cc(C=C3SC(N)=NC3=O)c[nH]c2=O)cc1	97.7%	127% (inactive)
Cc1ccc(C(=O)Nc2cccc(C(F)(F)F)c2)cc1NC(=O)c1nccn1C	99.8%	33.1% (inactive)
CCN1CCN(Cc2ccc(C(=O)Nc3ccc(C)c(NCc4cnc(NC(=O)OC)cn4)c3)cc2C(F)(F)F)CC1	105%	107% (inactive)
NS(=O)(=O)c1ccc(-c2ccc(C=C3NC(=S)NC3=O)o2)cc1	98.7%	100% (inactive)
CCN1CCN(Cc2ccc(NC(=O)c3ccc(C)c(NC(=O)CC4NC(=O)C(Cc5ccccc5)NC4=O)c3)cc2C(F)(F)F)CC1 (stereo not given)	105%	114% (inactive)

SMILES	liver cell % of control	parasite % of control
CCN1C(=O)CC(c2ccccc2)N(C2CCCC2)c2nc(Nc3ccc(C(=O)NC4CCN(C)CC4)cc3OC)ncc21 (stereo not given)	94.4%	83.8% (inactive)
CCN1CCN(Cc2ccc(NC(=O)c3ccc(C)c(NC(=O)c4cccc(-c5cn[nH]c(=O)c5)c4)c3)cc2C(F)(F)F)CC1	103%	55.8% (inactive)
NC(=O)c1cccc(-c2cnc(N)c(C(=O)c3cccnc3)n2)c1	101%	179% (inactive)
C=CC(=O)Nc1ccc(CN2C(=O)N(c3c(Cl)c(OC)cc(OC)c3Cl)Cc3cnc(NCCCCN(CC)CC)nc32)cc1	96.7%	227% (inactive)
Cc1ccc(C(=O)Nc2cccc(C(F)(F)F)c2)cc1NC(=O)c1c[nH]c2cc(C(F)(F)F)ccc2c1=O	97.9%	25.1% (inactive)
C=CC(=O)Nc1ccc(Oc2nc(Nc3ccc(N4CCN(C)CC4)cc3OC)ncc2Cl)cc1	97.7%	126% (inactive)
COc1ccc(CNc2nc(NCc3ccc(OC)cc3)c3ncn(C(C)C)c3n2)cc1	107%	168% (inactive)
CC(C)n1cnc2c(Nc3cccc(F)c3)nc(NCCO)nc21	95.1%	135% (inactive)
Cc1nc(Nc2cnc(C=Cc3cc(C(=O)Nc4cccc(C(F)(F)F)c4)ccc3C)cn2)cc(N2CCNCC2)n1	92.4%	144% (inactive)
CCN1CCN(Cc2ccc(NC(=O)c3ccc(C)c(NC(=O)C(=O)c4c[nH]c5ccccc45)c3)cc2C(F)(F)F)CC1	69.8%	99.9% (inactive)
C=CC(=O)Nc1ccc(Nc2ccnc(Nc3ccc(N4CCN(C)CC4)cc3)n2)cc1	105%	124% (inactive)
CC(C)C(CO)Nc1nc(Nc2ccc(S(=O)(=O)O)c(N)c2)c2ncn(C(C)C)c2n1 (stereo not given)	101%	105% (inactive)
CC(C)C(CO)Nc1nc(Nc2ccc(C(=O)O)c(Cl)c2)c2ncn(C(C)C)c2n1 (stereo not given)	52.3% and 72.3%	13.7% (inactive) and 48.9% (inactive) and 114% (inactive)
CC(C)n1cnc2c(NCc3ccc(S(N)(=O)=O)cc3)nc(NCc3ccc(S(N)(=O)=O)cc3)nc21	102%	108% (inactive)
NC1=NC(=O)C(=Cc2cccc(-c3ccc(S(N)(=O)=O)cc3)c2)S1	98%	377% (inactive)
CN(c1ccc(OC(F)(F)F)cc1)c1cc(-c2cccc(C(N)=O)c2)ncn1	99.1%	107% (inactive)
Cc1ccc(C(=O)Nc2cccc(C(F)(F)F)c2)cc1NC(=O)c1cnnc2ccccc12	104%	44.2% (inactive)
Cc1ccc(C(=O)Nc2cccc(C(F)(F)F)c2)cc1Nc1cnccn1	98.3%	23.7% (inactive)
NS(=O)(=O)c1ccc(-c2ccc(C=C3SC(=O)NC3=O)o2)cc1	89%	18.1% (active)
CCC(CO)Nc1nc(Nc2cccc(Cl)c2)c2ncn(C(C)C)c2n1 (stereo not given)	90.3%	477% (inactive)

SMILES	liver cell % of control	parasite % of control
CCN1C(=O)CCN(C2CCCC2)c2nc(Nc3ccc(C(=O)NC4CCN(C)CC4)cc3OC)ncc21	91.7%	362% (inactive)
CC(C)n1cnc2c(Nc3ccc(C(=O)O)cc3)nc(Cl)nc21	88.9%	123% (inactive)
CCN1C(=O)CC(C(C)C)N(C2CCCC2)c2nc(Nc3ccc(C(=O)NC4CCN(C)CC4)cc3OC)ncc21 (stereo not given)	102%	87.6% (inactive)
O=C(Nc1ccc(-c2csc(Nc3cccc(C(F)(F)F)c3)n2)cc1)c1ccccc1	106%	69.1% (inactive)
CCN1CCN(Cc2ccc(NC(=O)c3ccc(C)c(NC(=O)c4csc(-c5ccncc5)n4)c3)cc2C(F)(F)F)CC1	99.6%	126% (inactive)
O=C(Nc1ccc(-c2csc(Nc3ccc(Cl)cc3)n2)cc1)c1ccccc1	103%	110% (inactive)
C=CC(=O)N1CCCC(Nc2nc(Nc3ccc(N(C)C(=O)CC)cc3C)nc3nc[nH]c23)C1 (stereo not given)	105%	93.2% (inactive)
CCN1CCN(Cc2ccc(NC(=O)c3cc(NC(=O)C4=NN(c5ccccc5)C(=O)C4)cc(OC)c3)cc2C(F)(F)F)CC1	100%	110% (inactive)
COc1cc(NC(=O)c2cncc(-c3ccc(C#N)cc3)c2)cc(C(=O)Nc2cccc(C(F)(F)F)c2)c1	98.8%	101% (inactive)
CN(C)CCCNc1ccc(-c2cc(Nc3cccc(Cl)c3)ncn2)cn1	94.9%	108% (inactive)
CN(C)CC=CC(=O)Nc1cccc(-c2c[nH]c3ncnc(Oc4ccc(NC(=O)CC(=O)Nc5ccc(F)cc5)cc4F)c23)c1	96.3%	155% (inactive)
C=CC(=O)Nc1cccc(Oc2ccnc3[nH]ccc23)c1	102%	56.9% (inactive)
Cc1ccc(C(=O)Nc2cccc(C(F)(F)F)c2)cc1NC(=O)c1csc(-c2ccncc2)n1	91.8%	76.3% (inactive)
O=C1NC(=O)C(=Cc2ccc(-c3ccc(S(=O)(=O)N4CCNCC4)cc3)o2)C(=O)N1	94.8%	303% (inactive)
O=C(Nc1cccc(-c2csc(Nc3ccccc3)n2)c1)c1cc([N+](=O)[O-])cc(C(F)(F)F)c1	92.9%	168% (inactive)
CCN1CCN(Cc2ccc(NC(=O)c3cc(NC(=O)c4cnn(-c5ccccc5)c4N)cc(OC)c3)cc2C(F)(F)F)CC1	109%	130% (inactive)
CC(C)n1cnc2c(N(Cc3ccccc3)c3cccc(Cl)c3)nc(N(CCN(C)C)Cc3ccccc3)nc21	82.6%	9.42% (active)
COc1cc(C(=O)NC2CCN(C)CC2)ccc1Nc1ncc2c(n1)N(C1CCC(O)CC1)CCC(=O)N2C (stereo not given)	103%	180% (inactive)
CCN1CCN(Cc2ccc(NC(=O)c3cc(NC(=O)C(=O)c4c[nH]c5ccccc45)cc(OC)c3)cc2C(F)(F)F)CC1	92.9%	85.7% (inactive)
COc1cc(C(=O)N2CCC(N3CCCCC3)CC2)ccc1Nc1nnc(Cl)c(Nc2ccccc2S(C)(=O)=O)n1	97.3%	118% (inactive)
